RecA splice inh = inhibitors of M. tuberculosis RecA intein splicing; inhibition, % (concentration not given with the values); cell-free RecA intein splicing, fluorescence; AID 2221; P9WHJ3; hit rate 0.75% among 290,000; in the data active = inhibition above about 30%;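 note: 0% = vehicle wells and 100% = reference inhibitor control wells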
Mtb FBA inh = Mtb fructose-bisphosphate aldolase inhibition; P9WQA3; purified M. tuberculosis FBA, fluorescence read-out; inhibition, % at 1 µM; hit rate 2.3% among 360,000; AID 588726; in the data active = inhibition above about 27%;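 note: 0% = vehicle and 100% = reference inhibitor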
Rv3671c protease = inhibits the M. tuberculosis serine protease Rv3671c. inhibition, % at 5.96 µM. P9WHR9. hit rate 0.048% among 320,000; in the data active = inhibition above about 38%;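 note: extracellular domain of Rv3671c used as enzyme; 0% = enzyme with DMSO and 100% = no enzyme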
Mtb betalactam = beta-lactam sensitization of Mtb H37Rv | M. tuberculosis H37Rv growth with meropenem, percent inhibition | hit rate 0.27% among 330,000 | AID 434955 | inhibition, % at 25 µM; call rule not given here;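 note: growth measured after seven days incubation then overnight dye step; 0% = bacteria only wells and 100% = bacteria with antibiotic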
GDH-TPI counter = inhibits GDH-TPI coupling enzymes, artifact for Mtb FBA screen. AID 588335. inhibition, % at 4.8 µM. hit rate 1.2% among 360,000. GDH-TPI coupled enzyme counterscreen, NADH absorbance; in the data active = inhibition above about 30%;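 note: 0% = DMSO wells and 100% = wells lacking the enzyme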
Mtb UGM inh = inhibitors of M. tuberculosis UDP-galactopyranose mutase; P9WIQ1; purified UGM, fluorescence polarization probe displacement; inhibition, % at 10 µM; hit rate 0.06% among 320,000; in the data active = inhibition above about 10%, passing the limit was not always enough
Target sequence (P9WIQ1 whole entry, looked up): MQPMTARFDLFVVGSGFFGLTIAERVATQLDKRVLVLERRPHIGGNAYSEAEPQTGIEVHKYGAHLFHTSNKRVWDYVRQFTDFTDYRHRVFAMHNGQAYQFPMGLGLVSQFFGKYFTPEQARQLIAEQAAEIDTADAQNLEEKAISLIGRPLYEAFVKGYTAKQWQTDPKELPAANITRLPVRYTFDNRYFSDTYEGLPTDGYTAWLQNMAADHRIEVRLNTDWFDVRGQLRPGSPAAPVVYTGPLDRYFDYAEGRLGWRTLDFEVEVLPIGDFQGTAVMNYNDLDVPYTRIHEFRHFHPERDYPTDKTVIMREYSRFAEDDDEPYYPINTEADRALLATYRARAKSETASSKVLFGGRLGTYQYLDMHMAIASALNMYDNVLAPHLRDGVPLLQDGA
* hit, by the source's call; i = inactive; ? = inconclusive; / = no result given; + = active, no number. Compounds with a hit are over-represented: about 4% of the library has one in this group of screens.

SMILES | RecA splice inh | Mtb FBA inh | Rv3671c protease | Mtb betalactam | GDH-TPI counter | Mtb UGM inh
O=C(COC(=O)c1cc([N+](=O)[O-])ccc1N1CCOCC1)NCc1ccc(Cl)cc1Cl | 7 | 3 | 0 | 65 | 8 | 0
Cc1c(C)c2c(OCC(=O)N[C@@H](C)C(=O)O)cc3c(c2oc1=O)CCC(C)(C)O3 | -1 | + | -7 | -7 | 6 | -2
Cc1c(N=C2N=C(NC(=O)c3ccc(F)cc3)c3ccccc32)c(=O)n(-c2ccccc2)n1C | / | -4 | -1 | -2 | 7 | 18*
CN(C)CCCNc1oc(/C=C/c2ccccc2)nc1C#N | -33 | 4 | 3 | -5 | 15 | 0
Cc1ccccc1OCCn1cc(C(=S)N2CCCC2)c2ccccc21 | / | -3 | -8 | -10 | 0 | 11*
C=CCn1c(CC(C)(C)C)nc2ccccc21 | 1 | -1 | 4 | -1 | -5 | 2
Cc1c(C)c2ccc(OC3CCCCC3=O)cc2oc1=O (stereo unspecified) | 0 | 153* | -2 | -3 | 9 | -1
CN(C)/C=C1/N=C(c2ccccc2)OC1=O | 4 | 0 | 2 | 0 | 52* | 1
O=C(Nc1nccs1)C1CC(=O)N(CCc2ccc(F)cc2)C1 (stereo unspecified) | 1 | 0 | 8 | -2 | -1 | 5
N#Cc1c(N)nc2c(c1-c1ccc(F)cc1)CCC2 | -8 | 64* | 2 | 17 | 20 | -1
CCCn1nc(C(=O)NNC(=O)CCCOc2ccc(OC)cc2)c2ccccc2c1=O | / | -3 | -5 | -9 | -2 | 0
CC(=O)Cc1nsc(NC(=O)c2ccc(-c3cc(Cl)ccc3Cl)o2)n1 | 1 | 10 | -51 | 0 | 46* | 0
CC1(C)CC(=O)C2=C(C1)NC(=O)CC2 | / | 0 | / | / | / | /
Cc1c(C)c2ccc(OCC(=O)N3CCN(c4ccccc4)CC3)cc2oc1=O | -1 | 3 | 1 | 4 | 9 | 3
Cc1c(C)c2ccc(OCC(=O)N3CCC(C(=O)O)(c4ccccc4)CC3)cc2oc1=O | / | 140* | 8 | 0 | 14 | 1
CC(=O)/C(=N\Nc1ccc(C)cc1)N1CCOCC1 | -1 | -1 | 6 | 99 | 31* | 0
CC(=O)c1ccc(NC(=O)C2=CC(c3ccco3)=NS(=O)(=O)N2C)cc1 | -2 | 2 | -4 | 0 | 31* | 1
CSCC[C@H](NC(=O)[C@@H]1Cc2ccccc2CN1)C(=O)Nc1ccc2c(c1)OCCO2 | 0 | -8 | -3 | -1 | 0 | -3
Cc1cccc(C(=O)N[C@H](C(=O)Nc2nc3ccc(S(C)(=O)=O)cc3s2)C(C)C)c1 | -1 | 5 | -14 | -7 | 4 | -1
COC(=O)C1CCN(C(=O)CSc2nnc(-c3ccccc3)o2)CC1 | -1 | -2 | 6 | 3 | 1 | 0
O=C(Cn1c(=O)[nH]c2ccccc2c1=O)N1CCN(Cc2ccc3c(c2)OCO3)CC1 | 0 | 5 | -3 | 0 | -2 | 2
CCOc1ccc2ccccc2c1/C=N/NC(=O)c1ccncc1 | -4 | 1 | -3 | 98 | 21 | -4
O=c1nc(N2CCCC2)nc(N2CCCC2)[nH]1 | 1 | 4 | 5 | -1 | -2 | 0
Cc1ccc(/C=C2\CCOC2=O)cc1 | 0 | -2 | -10 | 1 | 2 | 0
CC(C)C(NS(=O)(=O)c1ccc2c3c(cccc13)C(=O)N2)C(=O)O (stereo unspecified) | -36 | 15 | -5 | -12 | 15 | 0
SMILES | RecA splice inh | Mtb FBA inh | Rv3671c protease | Mtb betalactam | GDH-TPI counter | Mtb UGM inh
CCOC(=O)c1sc2c(c1C)C(c1cccs1)C1=C(CCCC1=O)N2 (stereo unspecified) | -16 | + | -1 | 17 | 11 | 6
COC(=O)/C(=C\c1c[nH]c2ccccc12)NC(C)=O | 0 | 1 | 7 | 6 | 39* | -3
CCOC(=O)C1CCN(C(=O)c2ccc(N(C)S(=O)(=O)c3ccc(OC)cc3)cc2)CC1 | 1 | -3 | 5 | 2 | 2 | 1
O=C(O)c1ccc(/C=N/NC(=O)c2ccc3c(c2)OCCO3)cc1 | 0 | -2 | 1 | -5 | 28 | 1
COc1ccc(/C=C\C(=O)c2c(O)ccc3c(C)cc(=O)oc23)cc1 | 1 | 3 | -2 | 81 | 49* | 0
CC1(C)SC2C(C(=O)O)N=C(Cc3ccccc3)N2C1C(=O)O (stereo unspecified) | / | -3 | / | / | 7 | /
CCOC(=O)N1C/C(=C\c2ccccc2)C(=O)/C(=C/c2ccccc2)C1 | 12 | 0 | / | / | 15 | /
COc1cc(OC)cc(-c2c(-c3ccc(C(C)=O)cc3)c3cc(-c4cccc5[nH]ccc45)ccc3n2C)c1 | / | 13 | -8 | -7 | 36* | 4
CCC(C)(C)NC(=O)c1ccc2c(c1)N(CC(=O)NC1CCCC1)C(=O)C(C)(C)O2 | -2 | 1 | 9 | 2 | -8 | -3
COCCNC(=O)/C(C#N)=C/C=C/c1ccccc1[N+](=O)[O-] | 12 | -1 | 4 | 4 | 48* | 3
Cn1c(=O)c2cc(NC(=O)NCCc3ccccc3)ccc2n1Cc1ccccc1 | / | 127* | / | / | -4 | /
CC1=NN(c2ccccc2)C(=O)/C1=C/c1c(O)[nH]c(=O)[nH]c1=O | 43* | -3 | -75 | 8 | 1 | -1
Cc1cc2[nH]c(=O)c(=O)[nH]c2cc1S(=O)(=O)NCc1ccc(Cl)cc1 | 2 | 48* | 5 | ? | 24 | -1
Cc1ccc(N(C)S(=O)(=O)c2cccc(C(=O)Oc3ccc4c(C)cc(=O)oc4c3)c2)cc1 | 1 | 131* | -13 | -3 | 2 | 3
COc1ccc(-c2cc(-c3ccccc3)c(C#N)c(S(C)=O)n2)cc1 (stereo unspecified) | -3 | + | -8 | 97 | 31* | -3
COc1ccc(N2CCN(C3CCCN(C(=O)CCN4CCCCO4)C3)CC2)cc1 (stereo unspecified) | 3 | 0 | / | / | -3 | /
Cc1c(C(=O)N2C[C@@H](C)O[C@@H](C)C2)oc2c(F)cccc12 | -2 | 0 | -5 | -3 | 3 | 2
O=C(Cc1c(F)cccc1Cl)c1ccc(O)cc1O | 5 | -2 | -3 | 3 | 34* | -2
CCn1c(=N)c(S(=O)(=O)c2ccccc2)cc2c(=O)n3ccccc3nc21 | -99 | 20 | -6 | -1 | -5 | 1
CC(=O)c1ccc(NS(=O)(=O)c2ccc(N/C=C/C(=O)c3ccc(F)cc3)cc2)cc1 | -22 | -2 | -151 | -2 | 61* | 0
Cc1cc(N(C)Cc2ccccc2)nc2cc(O)ccc12 | -110 | + | 0 | 8 | 9 | 2
Cc1ccc(C(=O)N/C(=C\c2ccc(-c3cccc([N+](=O)[O-])c3)o2)C(=O)NCCCN2CCOCC2)cc1 | -2 | 0 | 5 | 9 | 47* | -1
Cc1cc(C)c2c(N)c(C(=O)c3ccccc3)oc2n1 | -1 | 5 | 3 | -4 | 8 | /

High-throughput results from PubChem.
